Data reported in the OligoGym collection.

molecular target: COL4A3BP; assay: pooled miR-30 sensor sort-seq; sequence = guide strand; conditions: shRNA
Also: reference of the scale not given here.

Sequence	sensor-assay potency score (higher = more potent)
TCGACATTCATCAAAATCGTGA	-0.678
TTGCATAGAATGTTGTCCCTGC	0.716
TTCTCTTCTGTATACCTTCATT	-1.23
TTCTCCTTCTTCTACAACCAAC	-1.55
TTAGCTACATATGTAATCTTGC	0.206
TTCTTCTACAACCAACTGCCAA	-0.938
TTATTTTTCAAAACTACCCAAC	-0.396
TATCTTGTCTGTCAAGAGCAGC	-1.23
TACTTCTCTTCTGTATACCTTC	-0.012
TAACTTTTCTTTATTGCCGTTG	-0.347

molecular target: COMMD10; assay: as above; conditions: shRNA

Sequence	sensor-assay potency score (higher = more potent)
TGCTTGTATAGTCTCTAGCTTG	-1.08
TTGTCTAAGATGAATGTTCTCT	0.187
TTAACAATGATCTCTATTGGTT	-0.722
TTGAGCAGAGTGAGCCATCTGA	-0.146
TTGCATTTATCAGTGACACTGC	0.191
TTGTATAGTCTCTAGCTTGTTA	0.109
TTTTTGAAGAATCCGAGTGAGC	-1.13
TATTGTTTCAAGAACTAGGTGA	0.412
TAGAAATCAAACAACTCCTTGT	0.836
TTCCACAAGAACTTTCTCCAGG	-0.261
TTCTACTAAGGTACACATCTTA	0.49
TAAGGTACACATCTTATCTTGT	0.795
